“And” between values parts separate entries of the source, which are not always exact repeats. Equal entries are not always repeated. Inconclusive results are not listed. Where a call stands in place of a potency, no number is given. Some compounds were tested as several samples or in several runs, with calls that do not always agree. The source made the active and inactive calls. Unless noted, calls follow the shape of the dose curve; as a rule, active = well fitted curve in the direction sought with a large enough effect in the repeat runs; inconclusive = weak or mixed curves; inactive = no such curve, though single readings can be large; an effect the other way counts as inactive or inconclusive.
Assays:
[1] = qHTS assay to identify small molecule agonists of the vitamin D receptor (VDR) signaling pathway - cell viability counter screen (AID 743224); also: series mostly up to about 63 µM; nearly all actives have a fitted effect of over 50% in size
Procedure, shortened: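 In parallel with the bla FRET readout, cytotoxicity toward VDR-bla cells after 16 h compound exposure was assessed by CellTiter-Glo, with luminescence recorded after a 30 min room-temperature incubation.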

[2] = qHTS assay to identify small molecule antagonists of the vitamin D receptor (VDR) signaling pathway - cell viability counter screen (AID 743225); also: nearly all actives have a fitted effect of over 50% in size
Procedure, shortened: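 Cells (VDR-UAS-bla HEK 293T) are plated, rested 4 h at 37C, dosed with compound and 3 nM final 1-alpha,25-dihydroxy vitamin D3, and incubated 16 h. Viability is taken from CellTiter-Glo luminescence in the reporter wells.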

[3] = qHTS assay to identify small molecule agonists of the NFkB signaling pathway (AID 1159509; active = well fitted curve in the direction sought with a large enough effect in the signal ratio in the repeat runs, not every such curve was filed as active; the % refers to the signal ratio; also: series mostly up to about 61 µM)
Procedure, shortened: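 Pathway activation was measured in ME-180 cells stably expressing beta-lactamase under NF-kB response element control. Substrate cleavage was read as the 460/530 nm emission shift after 5 hr compound incubation.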

[4] = qHTS assay to identify small molecule agonists of the NFkB signaling pathway - cell viability counter screen (AID 1159515; calls by dose curve; also: series mostly up to about 61 µM; nearly all actives have a fitted effect of over 55% in size)
Procedure, shortened: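 Plate 2,000 NFkB-bla ME-180 cells/well; incubate overnight. Add compounds, 5 hr at 37 C. Add FRET substrate, 1.5 hr RT. Add CellTiter-Glo, 30 min RT; read luminescence.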

[5] = qHTS assay to identify small molecule agonists of the endoplasmic reticulum stress response signaling pathway (AID 1159516; active = well fitted activation curve with a large enough effect in the signal ratio in the repeat runs, not every such curve was filed as active; the % refers to the signal ratio)
Procedure, shortened: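 Beta-lactamase expression from the ER stress response element in HeLa reporter cells is quantified with the LiveBLAzer B/G FRET substrate, read at 405 nm excitation after 2 hr at room temperature, following 5 hr compound treatment at 37 C.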

[6] = qHTS assay to identify small molecule agonists of the endoplasmic reticulum stress response signaling pathway - cell viability counter screen (AID 1159517; calls by dose curve; also: series mostly up to about 61 µM; nearly all actives have a fitted effect of over 50% in size)
Procedure, shortened: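 Cpd-treated ESRE-bla HeLa (5 hr, 37 C) → LiveBLAzer 2 hr RT → CellTiter-Glo 30 min RT → luminescence.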

[7] = target: Nuclear receptor ROR-gamma (Homo sapiens) (UniProt P51449); test: qHTS assay to identify small molecule antagonists of the retinoid-related orphan receptor gamma (ROR-gamma) signaling pathway (AID 1159521;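 also: CHO cells with doxycycline inducible ROR-gamma driving an RORE luciferase reporter; top concentration of the series differs between compounds; nearly all actives have a fitted effect of over 50% in size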)
Procedure, shortened: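 RORγ antagonism is scored from reduced reporter luminescence in Tet-on CHO cells. Induction used 1 uM final doxycycline hyclate for 16 h at 37 C, following a 2 h compound exposure.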

[8] = qHTS assay to identify small molecule agonists of the AP-1 signaling pathway - cell viability counter screen (AID 1159525; calls by dose curve; also: nearly all actives have a fitted effect of over 55% in size)
Procedure, shortened: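 Each titration point was normalised to DMSO and tetra n-octyl ammonium bromide controls. The read was Cell Titer Glo luminescence after 30 min at RT, following 5 h compound exposure of ME-180 AP-1-bla cells at 37 °C.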

[9] = qHTS assay to identify small molecule agonists of the AP-1 signaling pathway (AID 1159526; calls by dose curve)
[10] = target: Retinoic acid receptor RXR-alpha (Homo sapiens) (UniProt P19793); test: qHTS assay to identify small molecule agonists of the RXR signaling pathway (AID 1159527; calls by dose curve; also: nearly all actives have a fitted effect of over 35% in size; also: potency is read from the fitted curve at half-maximal effect)
Procedure, shortened: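 qHTS of the Tox21 10K library in GeneBLAzer RXR-alpha HEK 293T cells carrying a beta-lactamase reporter […]; 16 hr treatment, 9-cis retinoic acid as agonist control, FRET read-out.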

[11] = qHTS assay to identify small molecule agonists of the RXR signaling pathway - cell viability counter screen (AID 1159529)
Procedure, shortened: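 Cell viability is measured by CellTiter-Glo luminescence, 30 min at room temperature, in wells already read for beta-lactamase. Engineered HEK 293T cells (RXR-alpha-UAS-bla) are dosed 16 hr at 37 C. Tetraoctyl ammonium bromide serves as positive control.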

[12] = qHTS assay to identify small molecule antagonists of the retinoid acid receptor (RAR) signaling pathway - cell viability counter screen (AID 1159551); also: nearly all actives have a fitted effect of over 35% in size
Procedure, shortened: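 Viability of C3RL4 cells is quantified from ATP by luminescence after 6 h treatment at 37 C with compounds and 1 uM retinol.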

[13] = qHTS assay to identify small molecule antagonists of the retinoic acid receptor (RAR) signaling pathway (AID 1159552; also: nearly all actives have a fitted effect of over 50% in size; also: potency is read from the fitted curve at half-maximal effect)
Procedure, shortened: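 Quantitative HTS in C3RL4 RARE-luciferase reporter cells. Compounds were added with 1 uM (final) retinol; luminescence was read after 6 hr.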

[14] = qHTS assay to identify small molecule agonists of the retinoic acid receptor (RAR) signaling pathway (AID 1159553)
Procedure, shortened: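 Compounds dissolved in DMSO were pinned onto C3RL4 cells seeded the previous day, and plates were held 6 hr at 37 C. RARE-driven luciferase output was then read by luminescence.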

[15] = qHTS assay to identify small molecule antagonists of the estrogen related receptor (ERR) signaling pathway - cell viability counter screen (AID 1224818);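 also: series mostly up to about 46 µM; viability measured after 17.5 h of compound exposure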
Procedure, shortened: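 Cytotoxicity check run alongside the ERR antagonist screen: cells exposed to test compounds 17.5 h at 37 C, viability taken as CellTiter-Fluor fluorescence intensity.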

[16] = qHTS assay to identify small molecule antagonists of the estrogen related receptor signaling pathway with the pleiotropic PPARgamma coactivator (PGC) cell viability counter screen (AID 1224822;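 also: series mostly up to about 46 µM; viability read after 17.5 h compound exposure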)
Procedure, shortened: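 Viable cell signal (CellTiter-Fluor, 30 min, 37 C/5% CO2) was measured in PGC/ERR cells after a 17.5 h compound incubation.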

[17] = qHTS assay to identify small molecule antagonists of the retinoid-related orphan receptor gamma (ROR-gamma) signaling pathway - cell viability counter screen (AID 1159520); also: nearly all actives have a fitted effect of over 50% in size
Procedure, shortened: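 Tet-on ROR gamma CHO cells (1,000/well) were plated 4 hr, given compounds in DMSO for 2 hr at 37 C, then induced with 1 uM final doxycycline for 16 hr. Viability was read as ATP by CellTiter-Glo luminescence after 30 min.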

Sequence of Retinoic acid receptor RXR-alpha (Homo sapiens) (P19793 whole entry, looked up): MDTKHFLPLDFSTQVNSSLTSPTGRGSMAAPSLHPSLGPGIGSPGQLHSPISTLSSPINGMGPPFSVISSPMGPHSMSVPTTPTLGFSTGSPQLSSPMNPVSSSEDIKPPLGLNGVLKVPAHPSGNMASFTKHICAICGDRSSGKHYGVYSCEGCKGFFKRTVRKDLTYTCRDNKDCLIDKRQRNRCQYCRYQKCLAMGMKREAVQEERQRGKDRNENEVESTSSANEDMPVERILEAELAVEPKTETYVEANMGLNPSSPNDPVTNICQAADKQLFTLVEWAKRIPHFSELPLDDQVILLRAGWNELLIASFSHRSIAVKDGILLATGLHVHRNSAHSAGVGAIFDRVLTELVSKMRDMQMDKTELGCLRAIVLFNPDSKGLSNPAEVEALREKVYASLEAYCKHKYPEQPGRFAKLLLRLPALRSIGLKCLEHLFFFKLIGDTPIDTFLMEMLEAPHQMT

Q: For `C[N+](C)(C)CCCCCC[N+](C)(C)C`, which Potency [1] is on record?
A: inactive

Q: What about the Potency [2] of the same compound?
A: inactive

Q: And the outcome [3]?
A: inactive

Q: What about the outcome [4] of the same compound?
A: inactive

Q: And the outcome [5]?
A: inactive

Q: And the outcome [6]?
A: inactive

Q: What about the Potency [7] of the same compound?
A: inactive

Q: What about the Potency [8] of the same compound?
A: inactive

Q: And the outcome [9]?
A: inactive

Q: What about the Potency [10] of the same compound?
A: inactive and 10.7 µM (active)

Q: What about the Potency [11] of the same compound?
A: inactive

Q: And the outcome [12]?
A: inactive

Q: And the Potency [13]?
A: inactive and 16.8 µM (active)

Q: And the Potency [14]?
A: inactive

Q: And the outcome [15]?
A: inactive

Q: And the outcome [16]?
A: inactive

Q: Which activity change, negative = cytotoxicity [1] does the source give for `CCC(C)S` (stereo not given) here?
A: 8.62% [at 2.7 µM] (inactive)

Q: What about the viability change, negative = cytotoxic [2] of the same compound?
A: 1.2% [at 3.11 µM] (inactive)

Q: What about the activation [3] of the same compound?
A: 0.0323% [at 3.11 µM] (inactive)

Q: What about the activity, negative = cytotoxic [4] of the same compound?
A: 6.58% [at 3.12 µM] (inactive)

Q: And the activation [5]?
A: 2.07% [at 3.11 µM] (inactive)

Q: And the activity change, negative = cytotoxicity [6]?
A: 12.1% [at 3.11 µM] (inactive)

Q: And the activity change, negative = inhibition [7]?
A: 4.64% [at 3.27 µM] (inactive)

Q: What about the viability change, negative = cytotoxic [8] of the same compound?
A: 5.51% [at 2.72 µM] (inactive)

Q: What about the activation [9] of the same compound?
A: -2.17% [at 2.72 µM] (inactive)

Q: And the activation [10]?
A: 0.574% [at 2.71 µM] (inactive)

Q: And the activity change, negative = cytotoxicity [11]?
A: 0.658% [at 2.72 µM] (inactive)

Q: And the activity change, negative = cytotoxicity [12]?
A: 1.76% [at 3.27 µM] (inactive)

Q: And the activity, negative = inhibition [13]?
A: -4.13% [at 3.27 µM] (inactive)

Q: What about the activation [14] of the same compound?
A: 1.68% [at 3.75 µM] (inactive)

Q: Which Potency [2] does the source give for `NS(=O)(=O)c1cc(C(=O)NN2C[C@H]3[C@H]4CCC(C4)[C@H]3C2)ccc1Cl` here?
A: inactive

Q: And the outcome [3]?
A: inactive

Q: And the outcome [4]?
A: inactive

Q: And the outcome [5]?
A: inactive

Q: What about the outcome [6] of the same compound?
A: inactive

Q: And the outcome [17]?
A: inactive

Q: What about the Potency [7] of the same compound?
A: inactive

Q: What about the Potency [8] of the same compound?
A: inactive

Q: And the outcome [9]?
A: inactive

Q: What about the Potency [10] of the same compound?
A: inactive

Q: What about the Potency [11] of the same compound?
A: inactive

Q: And the outcome [12]?
A: inactive

Q: And the Potency [13]?
A: inactive

Q: What about the Potency [14] of the same compound?
A: inactive

Q: For `O=C(CCCN1CCN(c2ccccn2)CC1)c1ccc(F)cc1`, which Potency [2] is on record?
A: inactive

Q: And the outcome [3]?
A: inactive

Q: And the outcome [4]?
A: inactive

Q: And the outcome [5]?
A: inactive

Q: What about the outcome [6] of the same compound?
A: inactive

Q: And the Potency [7]?
A: inactive

Q: And the Potency [8]?
A: inactive

Q: And the outcome [9]?
A: inactive

Q: And the Potency [10]?
A: inactive

Q: What about the Potency [11] of the same compound?
A: inactive

Q: What about the outcome [12] of the same compound?
A: inactive

Q: And the Potency [13]?
A: inactive

Q: And the Potency [14]?
A: inactive

Q: What does the source list for `O=C(O)c1ccccc1OP(=O)(O)O`?
A: Potency [1]: inactive; Potency [2]: inactive; outcome [3]: inactive; outcome [4]: inactive; outcome [5]: inactive; outcome [6]: inactive; Potency [7]: inactive; Potency [8]: inactive; outcome [9]: inactive; Potency [10]: inactive; Potency [11]: inactive; outcome [12]: inactive; Potency [13]: inactive; Potency [14]: inactive

Q: Which Potency [1] does the source give for `C/C=C(\C)C#N` here?
A: inactive

Q: And the Potency [2]?
A: inactive

Q: What about the outcome [3] of the same compound?
A: inactive

Q: What about the outcome [4] of the same compound?
A: inactive

Q: And the outcome [5]?
A: inactive

Q: What about the outcome [6] of the same compound?
A: inactive

Q: What about the Potency [7] of the same compound?
A: inactive

Q: What about the Potency [8] of the same compound?
A: inactive

Q: What about the outcome [9] of the same compound?
A: inactive

Q: And the Potency [10]?
A: inactive

Q: And the Potency [11]?
A: inactive

Q: And the outcome [12]?
A: inactive

Q: And the Potency [13]?
A: inactive

Q: What about the Potency [14] of the same compound?
A: inactive

— PubChem BioAssay (Tox21)
